Cycloheximide cs = counter-screen hit for Shiga toxin inhibitors, cycloheximide | 12% of 300,000 active | cell reporter, cycloheximide protein synthesis inhibition counterscreen | AID 2314 | max response, %; in the data active = max response mostly above about 13%, no sharp cut-off; inactive = mostly below about 14%; also: read at 38.3 µM for the half of the compounds with a filed dose; 0% is about no effect
AMA1-RON2 inh = AMA1-RON2 (P. falciparum) interaction inhibition. AlphaScreen AMA1-biotinylated RON2 peptide binding. Potency, µM (doses to about 58.2 µM), without a hit: at the top dose activity change, negative = inhibition, most hits filed as inhibitors. 0.2% of 360,000 active. AID 720542;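 also: potency is read from the fitted curve at half-maximal effect; 0% = vehicle wells and -100% = peptide control; nearly all actives have a fitted effect of over 45% in size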
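AMA1 (3D7) with his tag at 25 nM final met compounds first, then biotinylated RON2 peptide at 25 nM; detection used donor plus acceptor beads, 10 µg/mL apiece, read by AlphaScreen after 30 min at room temperature.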
Pf growth 48h = P. falciparum growth inhibition at 48 hours (one generation); P. falciparum luciferase growth in erythrocytes, 48 h; Potency, µM (series often up to 28.7 µM), inactives show at the top dose activity change, negative = inhibition, hits mostly inhibitors; 5.9% of 310,000 active; AID 504832; also: potency is read from the fitted curve at half-maximal effect; % is scaled to controls: 0 for no effect and ±100 for the full control effect
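Parasite viability was followed by luminescence of a genomically integrated firefly luciferase. Cultures held 0.1% parasitemia at 2% hematocrit (final), incubated under 5% CO2 at 37 C.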
HCV inh = blocks hepatitis C virus. Huh7.5.1 HCVcc-Cre infection, luciferase reporter, 44 h. AID 651820. 3.4% of 340,000 active. Potency, µM (top dose mostly 41.8 µM), for inactives: at the top dose activity change, negative = inhibition, most hits filed as inhibitors; also: potency is read from the fitted curve at half-maximal effect; % is scaled to controls: 0 for no effect and ±100 for the full control effect
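Cells (1,000/well) were plated 4 h before compound, then infected with HCVcc-Cre virus (~0.5 moi). After 44 h further culture, infection was read as luciferase luminescence following a 15 min substrate incubation at room temperature.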
Shiga toxin inh = Shiga toxin inhibition; Vero cells, Shiga toxin protein synthesis inhibition reporter; inhibition, % at 38.7 µM; 9.2% of 290,000 active; AID 2315; in the data active = inhibition mostly above about 28%, no sharp cut-off; inactive = mostly below about 43%; also: 0% is about no effect
Pf growth 96h = P. falciparum growth inhibition at 96 hours. Potency, µM (titrated, usually from 28.7 µM), for the others: top-dose activity change, negative = inhibition, usual class: inhibitors. AID 504834. 6.9% of 320,000 active. P. falciparum luciferase reporter growth, 96 h; also: potency is read from the fitted curve at half-maximal effect; % is scaled to controls: 0 for no effect and ±100 for the full control effect
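Two parasite generations (96 h, 37 C, 5% CO2) of compound exposure in infected erythrocytes (0.05% parasitemia, 2% hematocrit). Luciferase-reporter P. falciparum; decreased luminescence indicates inhibited growth, aimed at apicoplast-acting delayed death.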
Numbers without * were called inactive; ? = inconclusive; / = no result shown; [ ] = dose if it differs, or a comment. An excerpt weighted towards active compounds, which were near 21% of everything screened. Unless noted, calls follow the shape of the dose curve; as a rule, active = well fitted curve in the direction sought with a large enough effect; inconclusive = small, poorly fitted or top-dose-only effect, or another doubt; inactive = no such curve, though single readings can be large; an effect the other way counts as inactive or inconclusive.

SMILES | Cycloheximide cs | AMA1-RON2 inh | Pf growth 48h | HCV inh | Shiga toxin inh | Pf growth 96h
O=C(C[n+]1ccc(C(=O)NCc2ccccc2)cc1)c1ccc(Cl)cc1 | 1 | 11% | ? | 8% | -11 | 35%
Cc1ccc(CNC(=O)CSc2nc3ccsc3c(=O)n2Cc2ccccn2)cc1 | 1 | 20% | 46% | -6% | 22 | -6%
Clc1ccc(-c2noc(COc3ccccc3)n2)cc1 | -2 | 12% | 55% | -25% | 24 | 27%
Cc1cc(C)nc(Nc2cccc3ccccc23)n1 | -1 | -1% | 1% | 0% | 12 | 5%
c1ccc2[nH]c(-c3ccncc3)nc2c1 | 19* | 3% | 26% | -6% | 68* | ?
N/C(=N\OC(=O)/C=C/c1ccc(Br)cc1)c1ccccn1 | 81* | 23% | -32% | 28% | 68* | 25%
O=C(CCCOc1ccc(Cl)cc1)NCCc1ccccc1 | -3 | 19% | 12% | 1% | -6 | -23%
CCN(CC)S(=O)(=O)c1cccc(C(=O)N/N=C/c2cccc(O)c2O)c1 | 53* | 44% | ? | ? | 77* | ?
COc1cccc(N=CC=C2OC(C)(C)C(C)(C)O2)c1 | 49* | 3% | ? | -28% | 87* | 124%
COc1ccc(-c2c(-c3ccsc3)oc3ccc(N4CCOCC4)cc23)cc1 | / | -9% | / | -26% | / | /
O=C(NCc1ccccc1)c1cc(C2CCCCN2S(=O)(=O)c2ccccc2)on1 (configuration not stated) | / | -1% | / | / | / | /
Cc1ccc(OC(=O)COc2ccccc2)c(-n2nc3ccccc3n2)c1 | 41* | 8% | / | -20% | 94* | 212%
COc1cccc(/C=N/NC(=O)c2cnccn2)c1 | 75* | 8%[2.32 µM] | 37% | 1% | 86* | 0%
Cc1cc(=O)[nH]c2c(C)cc(S(=O)(=O)N3CCCCC3)cc12 | 1 | -12% | -6% | 6% | 3 | 13µM*
Cc1ccc2c(c1)N(C(=O)CCC(=O)NCc1cccnc1)CC(C)O2 (configuration not stated) | -4 | 12% | -9% | -2% | 2 | 13µM*
CCn1nnc(NC(=O)COc2ccc([N+](=O)[O-])cc2)n1 | 19* | 5% | 6% | -4% | 23 | 21%
N#CC1=C(N)Oc2c(c(=O)oc3ccccc23)C1c1cccnc1 (configuration not stated) | 8 | 15% | -50% | 14% | -12 | ?
Cc1ccc(S(=O)(=O)N[C@@H](C)C(=O)OCC(=O)N2c3ccccc3NC(=O)C2(C)C)cc1 | / | -2% | -15% | 6% | / | -18%
CSc1ccccc1-n1nnnc1SCC(=O)Nc1ccccc1C | -1 | 0% | / | 11µM* | -11 | -22%
O=C(Nc1ccccc1Cl)c1ccccc1 | 30* | 12% | 52% | 17% | 148* | 66%
CC(NC(=O)C(c1ccccc1)c1ccccc1)C(=O)N1CCCCC1 (configuration not stated) | -1 | 0% | -20% | 15% | -8 | -6%
O=C(NC(=S)N(Cc1ccccc1)c1ccccn1)C1CC1 | 13* | 0% | 44% | 26% | 4 | 0%
COC(c1ccccc1)c1nnc(CCC(=O)N(C)CCc2ccccc2)o1 (configuration not stated) | 8 | 2% | 7% | 3% | 5 | 4%

Source: PubChem BioAssay
